Data published in paper PMC6212790, “How bacterial xenogeneic silencer rok distinguishes foreign from self DNA in its resident genome”.
Over roughly 33,000 sequences, “e-score” has its median near -0.038; the highest 2% begin near 0.33. This excerpt belongs to a sample that is enriched for the highest values.

molecular target: T1, GST-Rok-C97-191 (Bacillus subtilis subsp. subtilis str. …, UniProt O34857 97-191); assay: protein binding microarray; Rok is a gene silencer of Bacillus subtilis; high values mean tight binding; conditions: protein: recombinant; tags: GST (pTH5325, pDEST15-Magic modified); dsDNA, one strand shown
T1 sequence: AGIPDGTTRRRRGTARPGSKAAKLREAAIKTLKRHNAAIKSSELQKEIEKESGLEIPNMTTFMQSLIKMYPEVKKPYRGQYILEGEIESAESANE
How it was run: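 Every oligonucleotide joins a 25-mer constant primer to a 35-mer variable part drawn from a de Bruijn sequence of order 10, so each non-palindromic 8-mer appears at least 32 times and each palindromic 8-mer 16 times. The preference for every 8-mer is reported as a unitless, rank-based enrichment score (E-score). This score spans 0.5 for the most favored 8-mer to −0.5 for the most disfavored.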

Row | Sequence | binding signal [E-score]
1 | GCAATCCC | -0.104
2 | TAACTCCA | 0.0761
3 | CAGACTAA | -0.0795
4 | ATGTACAA | 0.317
5 | GCTGATTA | 0.0269
6 | GTATTTGA | 0.0326
7 | GAACGTTA | 0.178
8 | ATCTACAG | 0.309
9 | ATGATCCA | 0.0416
10 | CTTCTATC | 0.241
11 | ATTACCTC | 0.136
12 | TATAGAAA | 0.397
13 | TGTATTAA | 0.294
14 | CAAACTCC | -0.063
15 | GTATAAAC | 0.137
16 | CACAAATA | 0.243
17 | ACTGCGCG | -0.0406
18 | GATATAAA | 0.34
19 | GAATCGCA | -0.139
20 | CGTAGCCC | -0.128
21 | TAAATGCA | 0.289
22 | CAAATACC | 0.114
23 | TATATCGA | 0.314
24 | ATGTATAA | 0.364
25 | CTATACTC | 0.173
26 | AGCGGTAG | 0.33
27 | CGTTTCTC | -0.0794

Row | Sequence | binding signal [E-score]
28 | AATCGCCA | -0.00284
29 | CAAATCTG | -0.15
30 | ACCGCTCG | -0.0635
31 | GTGTACAA | 0.213
32 | CATATGTA | 0.36
33 | ACGACTTC | 0.0725
34 | AGCCTTAT | -0.11
35 | AGAGGCAA | -0.195
36 | AGCGGCAC | -0.177
37 | GTAATGAA | -0.0192
38 | ATACAAAA | 0.276
39 | GATTCTAA | 0.086
40 | CTGGTAGC | -0.00597
41 | CTTACGGC | -0.196
42 | AATATTGT | 0.372
43 | ATTAGAAA | 0.282
44 | AATTATAA | 0.274
45 | CTTGTATA | 0.18
46 | AGGGCACA | -0.171
47 | CCTACTAG | 0.18
48 | ATTAGGGC | -0.073
49 | ACCTATGC | -0.0256
50 | CTAACTCC | -0.00723
51 | CCCTTCGC | -0.198
52 | AACATATC | 0.233
53 | CCAGAAAG | -0.066
54 | GCTACGGA | -0.0221

Row | Sequence | binding signal [E-score]
55 | AAACTACT | 0.464
56 | AATATAGA | 0.309
57 | GATAGTAC | 0.184
58 | CGATCTAG | 0.26
59 | GGTAATTA | 0.395
60 | AGTAAATA | 0.425
61 | GACTACTC | 0.127
62 | CGCCAGCG | -0.123
63 | ATACTGTA | 0.334
64 | GGAACTAC | 0.254
65 | GTCACAAA | 0.0798
66 | ATATACAC | 0.289
67 | AGTGCCGC | -0.0284
68 | GTACCTAC | 0.349
69 | CACTTGGC | -0.143
70 | AAGTCTAG | 0.0844
71 | AATATAAG | 0.26
72 | ATACATAG | 0.371
73 | CTAGCTAC | 0.163
74 | AGCTTTGA | 0.0387
75 | AAAGCGAG | -0.169
76 | ACGGGTAG | 0.0714
77 | AATTTCTC | 0.198
78 | ACCATAAC | 0.0976
79 | ATAATGTC | 0.112
80 | ACGGTTAT | 0.165
81 | AGTCAACT | 0.173

Row | Sequence | binding signal [E-score]
82 | GCATATTA | 0.153
83 | GGCGGCGA | -0.142
84 | CTAGCTAA | 0.127
85 | CGAAGGAG | -0.0169
86 | GATATTTA | 0.328
87 | GTGATATA | 0.245
88 | GGAGGAAC | -0.069
89 | AATATACA | 0.394
90 | ACTGAAGG | -0.0541
91 | ATATAGAG | 0.165
92 | ACGCGGAA | -0.0676
93 | CATGCCCC | -0.186
94 | AAGTAAAT | 0.359
95 | ACATTTGC | 0.205
96 | TCTATGCA | 0.172
97 | CTATTGTC | -0.0498
98 | CTAGTTAA | 0.327
99 | GGAGTTTA | 0.0723
100 | TTGCCAAA | 0.142
101 | AAACAGCC | -0.174
102 | AAACTAAT | 0.36
103 | CTCTATGC | -0.0298
104 | CTATTGTA | 0.355
105 | AATTTACA | 0.331
